Source: the supplement of paper PMC6555819

What was measured:
Test in all cases: PBM binding z-score (relative to random genomic background probes); higher = stronger binding; sequences stand for … in GC…GCGATTGACAGCGTAGAATGAAGG
[1] = test system: RARb homodimer (NR concentration 270 nM)
Summary of the method: (§1)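 Ligand-free nuclear receptor dimers were applied to custom Agilent 4×180K protein-binding microarrays whose double-stranded probes carried direct-repeat seeds, single-nucleotide variants, half-site ablations and random human genomic background sequences in 34-nt variable regions. Incubation lasted 1 h. Binding z-scores were computed against the random background probes from regression-normalized fluorescence.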

[2] = test system: RARg:RXRa (NR concentration 270 nM, RXRa partner concentration 90 nM)
Summary of the method: as §1

[3] = test system: RARg homodimer (NR concentration 270 nM)
Summary of the method: as §1

[4] = test system: RXRa DBDmut IVT, anti-RXR (DBD mutation: RXRa K156A/R161A, NR concentration 90 nM)
Summary of the method: as §1

[5] = test system: RXRa homodimer (NR concentration 180 nM)
Summary of the method: as §1

[6] = test system: THRa:RXRa (NR concentration 90 nM, RXRa partner concentration 90 nM)
Summary of the method: as §1

[7] = test system: THRa homodimer (NR concentration 90 nM)
Summary of the method: as §1

[8] = test system: VDR homodimer (NR concentration 270 nM)
Summary of the method: as §1

Row | Sequence | PBM binding z-score [1] | PBM binding z-score [2] | PBM binding z-score [3] | PBM binding z-score [4] | PBM binding z-score [5] | PBM binding z-score [6] | PBM binding z-score [7] | PBM binding z-score [8]
1 | CGAACCAGGTCACCAGGACAGTGAAGAGGTTGGA | 3.59 | 5.06 | 5.35 | 2.04 | 4.73 | 3.94 | 2.77 | 1.62
2 | ACTCGGAGGATAAAGGTCAGAGCTACGCCAGTGA | 3.89 | 4.72 | 4.44 | 0.655 | 4.43 | 2.69 | 0.203 | 0.801
3 | ATCTCTAGGTAAAGTTCATTGAAAGATCGATAGA | 1.97 | 2.99 | 3.16 | 2.96 | 2.49 | 1.84 | 0.478 | 4.56
4 | CTATGTAGGTTAAGGGCGTCATTCAGTTTGAAAG | 0.798 | 0.63 | 0.752 | 0.53 | 0.739 | 1.42 | 0.232 | 0.4
5 | CGAACTAGCTCAAGGACAGTGAATCTCCGCACGC | 0.214 | -0.134 | -0.141 | 0.392 | -0.227 | 1.42 | 1.48 | 0.226
6 | TAGCCTAAGTCATGGGCCAGTATACCACGCGAAC | 0.0501 | 0.0528 | 0.13 | -0.416 | 0.289 | -0.0695 | -0.257 | -0.135
7 | TTACAAAGGTGAAAGGTCGTTGATGCACGCCTTG | 3.48 | 5.85 | 3.31 | 1.05 | 7.68 | 3.11 | 0.398 | 1.64
8 | CATACAGGGTAAGCTAGGCCAGAGTAGGGACGGC | 0.192 | 0.225 | 0.59 | -0.744 | 0.077 | 1.49 | -0.191 | -0.259
9 | CGAACTAGGTCACCAGGTCAGTGAAGAGGTTGGA | 4.64 | 5.69 | 6.17 | 1.7 | 4.83 | 3.89 | 2.72 | 1.52
10 | ACTAGCAGGCCAAGAGTCACTCAAGATTAGTCCG | 0.0309 | 0.304 | 0.413 | -0.426 | 0.599 | 0.162 | -0.533 | -0.0236
11 | TAGCCTCGGTCATTCAGGGGCCAGTATAGAAAGC | 2.44 | 3.5 | 3.37 | -0.617 | 0.151 | 1.46 | -0.717 | -0.088
12 | ATCTCTAGGTGAAAGTTCAGTGAATCCCGAGGAT | 2.67 | 2.88 | 2.27 | 0.779 | 2.74 | 2.19 | 0.227 | 1.33
13 | CTATGTAGGTTAAGGGGGTCCTTCAGTTTGAAAG | 1.5 | 1.79 | 1.26 | 0.924 | 1.49 | 2.17 | 0.899 | 1.49
14 | CGAACTAGGTCAAAGTACAGTGAAAGGCGACGTA | 2.8 | 4.13 | 4.62 | 2 | 3.1 | 2.57 | 0.294 | 0.766
15 | CGAACTAGGTCACCATGACAGTGAAGAGGTTGGA | 3.31 | 4.27 | 5.26 | 1.18 | 3.17 | 2.99 | 1.41 | 0.264
16 | CAAGCTAGGTCAAGAGGTCAAAGTCCGCTTCCCG | 5.7 | 8.34 | 7.66 | 2.58 | 8.24 | 4.31 | 2.36 | 3.64
17 | CGAACTAGATCACCAGGACAGTGAAGAGGTTGGA | 0.0313 | -0.13 | 0.172 | 0.251 | 0.0064 | 0.901 | 0.52 | -0.172
18 | ATATGTAGGTCATCGGGTCATTCAGTTTGCGCAT | 4.63 | 6.21 | 5.6 | 2.92 | 6.72 | 4.16 | 3 | 5.1
19 | CGAACTAGGTCACCAGGACGGTGAAGAGGTTGGA | 3.1 | 4.28 | 5.25 | 0.756 | 3.01 | 3.04 | 0.961 | 0.435

Row | Sequence | PBM binding z-score [1] | PBM binding z-score [2] | PBM binding z-score [3] | PBM binding z-score [4] | PBM binding z-score [5] | PBM binding z-score [6] | PBM binding z-score [7] | PBM binding z-score [8]
20 | ATATGTAGGATAGGGTCATTCAGAAAGTAGGGAA | 2.75 | 3.19 | 2.22 | 1.78 | 4.32 | 3.59 | 2.24 | 3.42
21 | CCTTACGGGTCACTTACAGGTTATAGCATTTGGA | 3.2 | 5.65 | 4.51 | 2.19 | 4.62 | 2.95 | 0.577 | 1.66
22 | AAATGTAGGTTAGGGTCATTCAGAAAGTAGGGAA | 3.49 | 3.99 | 3.4 | 2.78 | 5.29 | 4.02 | 3.35 | 3.92
23 | CCAGAAAGGTGAAAGGTAACTCAGTCTGGTACGC | 1.92 | 3.17 | 2.13 | 0.365 | 4.27 | 1.94 | 0.107 | 0.0179
24 | TCTTGTAGATCAAAGGTCAAGAAAGCCGAAGCCT | 4.47 | 5.63 | 5.37 | 0.913 | 7.17 | 3.42 | 0.378 | 0.514
25 | TCTCGGAGGACACGAAAGGGCAGAGCTCGACATC | 2.21 | 1.52 | 2.06 | 0.584 | 0.474 | 1.76 | 0.0765 | -0.17
26 | ATATGTAGGTTAGGGTCATTCACAAAGTAGGGAA | 3.69 | 3.98 | 3.1 | 2.7 | 5.07 | 4.38 | 2.96 | 3.86
27 | CTATGTAGGTTAAGGGGGTCATTCCGTTTGAAAG | 3.76 | 5.11 | 4.02 | 2.32 | 5.96 | 3.58 | 1.83 | 5.23
28 | CGAACTAGATCAAAGGACAGTGAAAGGCGACGTA | 0.779 | 0.0763 | 0.823 | -0.208 | -0.0824 | 0.0238 | -0.506 | 0.0452
29 | CCTACTGGGCCAACAAGGTCATTGATGCCGATAA | 3.24 | 2.97 | 2.76 | 0.655 | 3 | 3.4 | 2.41 | 3.7
30 | CCTGCTAGGTCAAGGGTCAGCTAAAGCAGCTCGC | 4.91 | 6.68 | 6.43 | 1.48 | 7.49 | 3.95 | 1.24 | 1.03
31 | TAGCCTAGGTCATTCAGGGGCCAGTATGGAAAGC | 3.26 | 6.2 | 4.83 | 1.72 | 2.92 | 3.67 | 0.641 | 1.17
32 | CTTACTGGGCCAAAGGTCATTGATTCCAATGCTC | 4.58 | 5.97 | 4.91 | 1.99 | 6.68 | 3.36 | 0.898 | 2.79
33 | CGTCGGAGGACAGAAGGTCAGAGCTGTCCGCTTT | 3.36 | 3.56 | 3.38 | 0.338 | 1.83 | 2.08 | -0.192 | 0.136
34 | CCGACTGGGGCAAAGGTTACGATACTCAGTACGA | 2.03 | 3.68 | 1.78 | 0.541 | 3.62 | 1.81 | -0.139 | -0.301
35 | AATACAGGGTCACTTGGCCAGAGTAGGTACGAAT | 3.25 | 5.22 | 5.19 | 3.11 | 5.25 | 3.37 | 1.15 | 2.85
36 | CGAAGTAGGTCAAAGGACAGTGAAAGGCGACGTA | 3.05 | 4.15 | 4.75 | 1.19 | 3.67 | 2.1 | -0.0786 | 0.382
37 | ATATGTAGGTTAGCGGGGGTCATTCAGACTAGGC | 4.17 | 5.25 | 4.26 | 2.7 | 6.22 | 4.82 | 2.75 | 5.45
38 | ATATATAGGTTAGGGTCATTCAGAAAGTAGGGAA | 3.6 | 4.24 | 3.75 | 2.67 | 5.33 | 4.11 | 3.76 | 3.95

Row | Sequence | PBM binding z-score [1] | PBM binding z-score [2] | PBM binding z-score [3] | PBM binding z-score [4] | PBM binding z-score [5] | PBM binding z-score [6] | PBM binding z-score [7] | PBM binding z-score [8]
39 | CCTACTGGGCCATTCAGAGGTCATCGATCATATG | 4.27 | 4.89 | 3.64 | 0.733 | 4.44 | 3.34 | 1.72 | 3.03
40 | CGTCTAAGGTCAGCAGGTCAGTGAAAGCGACGTG | 5.24 | 6.82 | 7.53 | 3.01 | 6.01 | 4.47 | 3.96 | 1.86
41 | CCTAGTTGGTCAAGGTCTCACACGCTATAGGTAC | 1.32 | 0.677 | 1.21 | 1.08 | 0.272 | 0.956 | 1.03 | 0.887
42 | CGAACTAGGTTAAAGGACAGTGAAAGGCGACGTA | 1.34 | 1 | 1.38 | -0.1 | 0.702 | 0.788 | -0.308 | -0.464
43 | CCTACTGGGCCAAGGTCATTGCTCAGTCAAAGCA | 3.23 | 3.53 | 2.97 | 1.25 | 2.85 | 3.42 | 2.02 | 3.2
44 | CGAACTCGGTCACCAGGACAGTGAAGAGGTTGGA | 1.97 | 2.47 | 3.48 | 0.319 | 1.01 | 1.86 | 0.326 | 0.21
45 | CGAACTAGGTCGAAGGACAGTGAAAGGCGACGTA | 0.802 | 0.619 | 1.1 | 0.469 | 0.475 | 0.508 | -0.399 | -0.311
46 | TAGCCTAGGTCATTGTGCCAGTATAGTACGCATC | 2.7 | 3.4 | 3.77 | 1.9 | 2.17 | 2.61 | 1.03 | 1.2
47 | CGATCTAGGTCACCAGGACAGTGAAGAGGTTGGA | 3.47 | 4.36 | 5.15 | 1.35 | 3.32 | 3.44 | 2.13 | 0.435
48 | CGAGCTAGGTCACCAGGACAGTGAAGAGGTTGGA | 3.31 | 4.21 | 5.39 | 1.24 | 2.97 | 3.18 | 1.65 | 0.493
49 | TCTGCTAGGTCAGTTGGGCAGCTAACGAGCTGCC | 1.91 | 2.37 | 3.42 | 0.193 | 0.493 | 1.12 | -0.349 | -0.821
50 | AGTCCAAGTTCACTAGGTAACGTAAGATTCAGCT | 1.95 | 2.53 | 2.98 | 4.3 | 1.74 | 1.54 | 0.381 | 4.4
51 | ATCGAAGGGTCGAAGGTGAGTATACCCACCCGAA | 1.32 | 2.67 | 1.99 | 0.0916 | 3.12 | 1.05 | -0.355 | 0.519
52 | CGTCCAAGGTCAGAGAGGTCACTGAATGCCGAGT | 5.89 | 7.04 | 7.93 | 3.39 | 6.93 | 4.71 | 3.53 | 6.07
53 | AGAATGAGGTTACACGTAGATCAGGGAAGAAAGT | 1.16 | 2.34 | 1.89 | 1.23 | 2.3 | 2.75 | 1.12 | 0.772
54 | ATATGTAGGTTACGGTCATTCAGAAAGTAGGGAA | 2.42 | 2.34 | 2.47 | 0.852 | 1.64 | 2.08 | 0.831 | 0.93
55 | ATATGTAGGTTAGGGTCTTTCAGAAAGTAGGGAA | 0.963 | 0.711 | 0.651 | 0.741 | 0.743 | 1.51 | 1.22 | 0.739
56 | TCGAGTAGGTTACGCGGGCATTCAGGGATGAAGA | 0.619 | 0.799 | 0.653 | -0.0929 | 0.864 | 0.97 | -0.444 | -0.617
